# Bioassay records from PubChem.
# PREPL inh = inhibits the human prolyl oligopeptidase-like enzyme; Q4J6C6; inhibition, % at 5.96 µM; recombinant PREPL, fluorescence polarization activity-based probe; actives 0.68% (n = 320,000); in the data active = inhibition above about 43%;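 also: 0% = enzyme with DMSO and 100% = wells lacking enzyme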
# Target sequence (Q4J6C6 whole entry, looked up): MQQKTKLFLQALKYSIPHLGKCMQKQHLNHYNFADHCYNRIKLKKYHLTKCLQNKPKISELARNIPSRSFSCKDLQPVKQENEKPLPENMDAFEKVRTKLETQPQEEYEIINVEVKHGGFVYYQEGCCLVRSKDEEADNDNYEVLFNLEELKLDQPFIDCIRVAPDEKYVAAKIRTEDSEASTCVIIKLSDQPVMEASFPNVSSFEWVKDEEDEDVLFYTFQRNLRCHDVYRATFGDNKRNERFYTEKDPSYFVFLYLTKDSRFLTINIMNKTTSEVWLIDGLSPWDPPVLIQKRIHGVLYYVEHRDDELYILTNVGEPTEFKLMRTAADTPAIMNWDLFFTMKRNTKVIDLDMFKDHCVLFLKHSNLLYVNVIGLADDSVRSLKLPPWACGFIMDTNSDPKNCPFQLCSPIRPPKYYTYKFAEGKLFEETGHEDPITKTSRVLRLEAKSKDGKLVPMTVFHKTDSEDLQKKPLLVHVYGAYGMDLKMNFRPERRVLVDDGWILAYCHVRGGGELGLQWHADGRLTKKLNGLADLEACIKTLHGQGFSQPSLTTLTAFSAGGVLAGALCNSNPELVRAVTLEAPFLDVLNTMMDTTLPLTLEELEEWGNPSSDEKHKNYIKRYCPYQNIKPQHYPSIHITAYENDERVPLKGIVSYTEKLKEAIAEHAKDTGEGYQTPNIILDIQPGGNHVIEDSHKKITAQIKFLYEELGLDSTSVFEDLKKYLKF
# LYPLA2 counter = blocks human lysophospholipase 2, a PME1 counter-screen; O95372; recombinant LYPLA2, FP-Rh probe fluorescence polarization; inhibition, % at 5.9 µM; actives 0.38% (n = 320,000);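 active = inhibition above the screen-wide mean plus 3 SD, limit set per campaign, cut at about 26% in these data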;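 also: 0% = LYPLA2 with DMSO and 100% = wells lacking LYPLA2 enzyme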
# LYPLA1 counter = blocks human lysophospholipase 1, a PME1 counter-screen | actives 0.16% (n = 320,000) | inhibition, % at 5.9 µM | O75608 | recombinant LYPLA1, FP-Rh probe fluorescence polarization;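 active = inhibition above the mean of all tested compounds plus 3 SD, set per campaign, cut at about 14% in these data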;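 also: inhibitors block serine hydrolase probe labeling of LYPLA1 so polarization falls; 0% = enzyme with DMSO and 100% = wells lacking LYPLA1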
# Fam108B counter = Fam108B inhibition, counter-screen for RBBP9 inhibitors; recombinant Fam108B, FP-Rh probe fluorescence polarization; inhibition, % at 9.51 µM; actives 0.33% (n = 300,000);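 active = inhibition above the screen mean inhibition plus 3 SD, computed separately per campaign, cut at about 18% in these data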;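 also: inhibitors lower polarization as less probe binds the enzyme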
# PME-1 primary = blocks human protein phosphatase methylesterase 1. Q9Y570. recombinant PME-1, FP-Rh probe fluorescence polarization. inhibition, % at 5.9 µM. actives 0.53% (n = 320,000). AID 2130;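 active = inhibition above the campaign mean of all compounds plus 3 SD, cut at about 26% in these data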;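 also: competitive labeling of PME-1 active site by serine hydrolase directed probe; 0% = PME-1 with DMSO and 100% = wells lacking PME-1 enzyme; inhibitors block probe labeling so polarization falls and inhibition rises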
# An asterisk follows results filed as active; . = not tested or not shown. This is a sample that favours compounds with a hit; in the whole collection about 1.3% have one here.
SMILES,PREPL inh,LYPLA2 counter,LYPLA1 counter,Fam108B counter,PME-1 primary
CCOC(=O)Oc1ccc2c(=O)c(Oc3cccc(C)c3)coc2c1,65*,-2,0,2,12
O=C(c1sc2ccccc2c1Cl)N1CCN(c2ncccn2)CC1,-4,11,5,9,28*
C/C(=N\Nc1nc2ccccc2s1)c1ccc(Br)s1,26,-12,-10,-3,51*
Cc1[nH]n(C)c(=O)c1C(=O)c1c(-c2ccccc2Cl)noc1C,-5,-3,-1,-3,1
Cc1cccnc1Nc1nc(-c2ccc(O)c(O)c2)cs1,3,6,3,-5,36*
O=C(NCc1ccccn1)c1ccc(OC2CCN(Cc3ccc(CO)o3)CC2)cc1,9,1,1,5,6
CCS(=O)(=O)NCCc1cc2ccc(C)cc2[nH]c1=O,-9,-3,0,4,-9
CCOC(=O)N1CC=C2C(C#N)=C(N)C(C#N)(C#N)[C@H](c3cccs3)C2C1 (stereo partly drawn),-3,-1,0,0,31*
COC(=O)c1ccc(C2Nc3cccc4cccc(c34)N2)cc1,12,-3,-5,4,52*
CC(=O)c1ccccc1NCC(=O)Nc1ccc(C)cc1,-40,-1,-1,-3,2
Cc1ccc(NC(=O)COC(=O)CCc2ccccc2)cc1S(=O)(=O)N1CCOCC1,14,.,.,.,.
Cc1ccc(NCC(O)C(O)C(O)CO)c(N=Nc2ccccc2)c1C (stereo not drawn),11,12,3,1,52*
CCCCC1=CC2=CC(=O)C(C)(OC(=O)c3cnc4ccccc4n3)C(=O)C2=CO1 (stereo not drawn),29,25,23*,19*,31*
Cc1ccccc1N=Nc1c(O)n(C)c2ccccc12,-11,2,2,0,2
O=S(=O)(c1cccs1)N1CN(Cc2ccc(Cl)cc2)c2nc3ccccc3nc21,1,3,-7,-2,5
CCN1/C(=C/c2ccc3cccc(C)c3[n+]2CC)Sc2ccccc21,60*,5,2,-7,-8
CC[C@H](C)[C@@H]1NC(=O)c2cc([N+](=O)[O-])cc(I)c2NCC[C@@H](C(N)=O)NC(=O)[C@H](CCCN=C(N)N)NC1=O,25,2,-1,3,3
Cc1ccccc1OCC(=O)OCC(=O)c1ccc(OC(=O)c2ccccc2)cc1,-4,0,-4,1,-5
CC(C)CCNC(=O)Cn1c(NCCC(C)C)nc2c1c(=O)n(C)c(=O)n2C,-1,0,-1,0,-1
CCO[C@@H]1OC(C(=O)N2CCN(Cc3ccccc3)CC2)=C[C@H](c2cn(C(C)=O)c3ccccc23)[C@H]1CCCO,15,4,-1,4,71*
CCOC(=O)N1CCN(C(=O)c2ccc3nc(SCc4ccc(F)cc4)n(C)c3c2)CC1,37,28*,-28,1,-4
COC(=O)c1cccc(C#CC(NP(=O)(c2ccccc2)c2ccccc2)c2ccccc2)c1 (stereo not drawn),-5,-5,-7,-1,31*
CCc1ccc(NC(=O)CSc2nnc(C)c(=O)n2N)cc1,-3,3,-2,1,4
CC1CCCC(N2CCN(S(=O)(=O)c3ccccc3)CC2)C1 (stereo not drawn),3,1,6,-4,-1
COC(=O)CCCC1=CC2=CC(=O)C(C)(OC(=O)c3cnc4ccccc4n3)C(=O)C2=CO1 (stereo not drawn),14,24,20*,13,25
SMILES,PREPL inh,LYPLA2 counter,LYPLA1 counter,Fam108B counter,PME-1 primary
Cc1cc(C(=O)NC2CCCCC2)c2cc(F)ccc2n1,1,5,2,-6,-1
COc1ccc(N2CCN(c3oc(-c4ccccc4OC)nc3C#N)CC2)cc1,52*,10,7,4,-6
Cc1ccc(-n2c(N)c(C(=O)Nc3c(C)n(C)n(-c4ccccc4)c3=O)c3nc4ccccc4nc32)cc1C,43*,1,1,5,3
O=C(NCc1ccncc1)C1CCN(S(=O)(=O)c2ccccc2)CC1,-6,7,1,-3,0
CCc1nc(Nc2ccc3c(c2)OCO3)c2oc3ccccc3c2n1,25,8,5,3,31*
COc1ccccc1C(=O)Nc1ccc2nc(SCC(=O)N(C)C)sc2c1,15,1,6,0,18
CCc1ccc(N2C(=O)Cc3c2nc(N)c(C#N)c3N)cc1,44*,-2,0,0,7
Cc1ccc(SCC(=O)OCC(=O)N(C)C2CCS(=O)(=O)C2)cc1C (stereo not drawn),9,-3,0,.,-2
